Results reported in the supplement of paper PMC13380429.

Legend:
[1] = system: Vero E6 infected with SARS-CoV-2; assay: morphology score (similarity to uninfected cells); higher = more like uninfected cells; conditions: 24 h
[2] = system: Vero E6 infected with SARS-CoV-2; assay: SARS-CoV-2 infection rate relative to infected DMSO; higher = more infection, active = 60 or less; conditions: 24 h

Structure (SMILES) | morphology score [1] | SARS-CoV-2 infection rate [2]
Nc1ncnc2c1c(-c1cnc3[nH]ccc3c1)nn2C1CCCC1 (10 µM) | -0.0498 | 114% (inactive)
C[C@@H](Oc1cc(-n2cnc3ccc(CN4CCN(C)CC4)cc32)sc1C(N)=O)c1ccccc1C(F)(F)F (0.833333 µM) | 0.0643 | 94% (inactive)
CN(C)CCOc1ccc(/C(=C(/CCCl)c2ccccc2)c2ccccc2)cc1 [toremifene] (0.833333 µM) | -0.0544 | 112% (inactive)
O=S(=O)(F)Cc1ccccc1 [phenylmethylsulfonyl-fluoride] (10 µM) | 0.191 | 95% (inactive)
NS(=O)(=O)c1cc2c(cc1C(F)(F)F)NC(Cc1ccccc1)NS2(=O)=O (centres undefined) [bendroflumethiazide] (10 µM) | 0.136 | 87.5% (inactive)
CCc1cc2c(cc1N1CCC(N3CCOCC3)CC1)C(C)(C)c1[nH]c3cc(C#N)ccc3c1C2=O [alectinib] (10 µM) | 0.135 | 106% (inactive)
N#Cc1cc(F)cc(-c2nc(-c3ccc(F)cn3)no2)c1 (10 µM) | 0.136 | 89% (inactive)
N[C@H](C(=O)O)c1cc(O)no1 [ibotenic-acid] (10 µM) | -0.00755 | 93% (inactive)
C[C@@H]1CN(c2c(F)c(N)c3c(=O)c(C(=O)O)cn(C4CC4)c3c2F)C[C@H](C)N1 [sparfloxacin] (10 µM) | -0.0335 | 115% (inactive)
CN(CC(=O)O)C(=N)N [creatine] (10 µM) | 0.0148 | 113% (inactive)
Oc1ccc(OCc2ccccc2)cc1 [monobenzone] (10 µM) | -0.207 | 119% (inactive)
O=C(O)c1ccc(Nc2ncc3c(n2)-c2ccc(Cl)cc2C(c2c(F)cccc2F)=NC3)cc1 (10 µM) | 0.00168 | 109% (inactive)
Cc1ccc(Cl)c(Nc2ccccc2C(=O)O)c1Cl [meclofenamic-acid] (10 µM) | 0.0323 | 108% (inactive)
CN1CCN(C(=O)c2nc3ccc(Cl)cc3[nH]2)CC1 (10 µM) | 0.119 | 108% (inactive)
Cn1cc(-c2cnn3c(N)c(Br)c([C@@H]4CCCNC4)nc23)cn1 (10 µM) | 0.535 | 82% (inactive)
Cc1cc(C)n(-c2cccc([C@H](CC(=O)O)CN3CC[C@@H](CCc4ccc5c(n4)NCCC5)C3)c2)n1 [integrin-antagonist-1] (10 µM) | -0.102 | 111% (inactive)
CN1CCN(c2ccc3nc(-c4c(N)c5c(F)cccc5[nH]c4=O)[nH]c3c2)CC1 [dovitinib] (10 µM) | -0.00197 | 102% (inactive)
COc1cc(Nc2ncc3c(n2)-c2ccc(Cl)cc2C(c2c(F)cccc2OC)=NC3)ccc1C(=O)O [alisertib] (0.833333 µM) | 0.272 | 112% (inactive)
CCCCC1CCC(c2nc(-c3ccncc3)no2)CC1 (centres undefined) (10 µM) | -0.00672 | 104% (inactive)
Cc1[nH]c(=O)c(C#N)cc1-c1ccncc1 [milrinone] (10 µM) | 0.236 | 93.5% (inactive)
NC(=O)c1cccc(-c2cccc(OC(=O)NC3CCCCC3)c2)c1 (10 µM) | 0.00303 | 104% (inactive)

Structure (SMILES) | morphology score [1] | SARS-CoV-2 infection rate [2]
CCN1CCC[C@H]1CNC(=O)c1c(OC)ccc(Br)c1OC [remoxipride] (10 µM) | 0.159 | 98.5% (inactive)
N[C@@H]1[C@H]2CN(c3nc4c(cc3F)c(=O)c(C(=O)O)cn4-c3ccc(F)cc3F)C[C@@H]12 [trovafloxacin] (10 µM) | 0.276 | 108% (inactive)
CCOC(=O)C1=CCCC[C@H]1S(=O)(=O)Nc1ccc(F)cc1Cl [resatorvid] (10 µM) | 0.0683 | 99.5% (inactive)
O=C(NCCO)c1cc(C(=O)NCCO)cc(C(=O)NCCO)c1 (10 µM) | 0.0411 | 102% (inactive)
C[C@H](CCC(=O)O)[C@H]1CC[C@H]2[C@@H]3CC[C@@H]4C[C@H](O)CC[C@]4(C)[C@H]3C[C@H](O)[C@]12C [deoxycholic-acid] (10 µM) | 0.0921 | 104% (inactive)
N=C(N)NCCC[C@@H](N)C(=O)N[C@@H](CCCNC(=N)N)C(=O)N1CCC[C@H]1C(=O)N1C[C@H](O)C[C@H]1C(=O)NCC(=O)N[C@@H](Cc1cccs1)C(=O)N[C@@H](CO)C(=O)N1Cc2ccccc2C[C@@H]1C(=O)N1[C@H](C(=O)N[C@@H](CCCNC(=N)N)C(=O)O)C[C@@H]2CCCC[C@@H]21 [icatibant-acetate] (10 µM) | 0.105 | 102% (inactive)
CCn1cc(C(=O)O)c(=O)c2cc(F)c(N3CCN(C)CC3)cc21 [pefloxacin] (10 µM) | 0.158 | 91.5% (inactive)
c1ccc(C(O[C@@H]2CCCN(CCc3ccc4c(c3)OCO4)C2)c2ccccc2)cc1 [zamifenacin] (10 µM) | 0.152 | 96% (inactive)
Cc1cccc(C(=O)O)c1O [hydroxytoluic-acid] (10 µM) | -0.137 | 106% (inactive)
Oc1cc2c(cc1O)CN(C(=S)NCCc1ccc(Cl)cc1)CCC2 [capsazepine] (10 µM) | -0.103 | 92.5% (inactive)
Nc1nc(=O)n([C@@H]2O[C@H](CO)[C@@H](O)[C@@H]2F)cc1I [fiacitabine] (10 µM) | -0.0647 | 111% (inactive)
COc1ccc(C2C(=O)c3ccccc3C2=O)cc1 [anisindione] (10 µM) | -0.177 | 114% (inactive)
CCNCC(O)c1cccc(O)c1 (centres undefined) [etilefrine] (10 µM) | 0.131 | 100% (inactive)
Cc1cccc(C)c1NC(=O)c1ccccc1C(=O)O [ftaxilide] (10 µM) | -0.12 | 106% (inactive)
Nc1ccc(S(=O)(=O)NC(=O)c2ccccc2)cc1 [sulfabenzamide] (10 µM) | 0.0893 | 106% (inactive)
[I-].[K+] [potassium-iodide] (10 µM) | -0.0371 | 114% (inactive)
O=[N+]([O-])c1ccc(O)c([N+](=O)[O-])c1 [2,4-dinitrophenol] (10 µM) | 0.0596 | 97.5% (inactive)
CC[N+](C)(CC)CCOC(=O)C1c2ccccc2Oc2ccccc21 [methantheline] (10 µM) | 0.0949 | 106% (inactive)
CC(SC(=O)c1cccs1)C(=O)NCC(=O)O (centres undefined) [stepronin] (10 µM) | -0.0157 | 113% (inactive)
CCCN(CCC)[C@H]1CCc2cccc(O)c2C1 [8-hydroxy-DPAT] (10 µM) | 0.0607 | 98.5% (inactive)
OCc1ccccc1O[C@@H]1O[C@H](CO)[C@@H](O)[C@H](O)[C@H]1O [salicin] (10 µM) | 0.153 | 99% (inactive)

Structure (SMILES) | morphology score [1] | SARS-CoV-2 infection rate [2]
OCCn1cc(-c2cnc3nnn(Cc4ccc5ncccc5c4)c3n2)cn1 (10 µM) | -0.0332 | 99% (inactive)
CC(C)(C)NC(=O)[C@@H](c1cccnc1)N(C(=O)c1ccco1)c1ccc(C(C)(C)C)cc1 (10 µM) | 0.333 | 83% (inactive)
Cc1ccc2c(c1CCC(=O)O)CC[C@@H](NS(=O)(=O)c1ccc(Cl)cc1)C2 [terutroban] (10 µM) | 0.115 | 112% (inactive)
FC(F)(F)c1cccc(C2=CCN(CCc3ccc4ccccc4c3)CC2)c1 [xaliproden] (10 µM) | -0.0559 | 108% (inactive)
CC(=O)Oc1c(C)cc(OCC(O)CNC(C)C)c(C)c1C (centres undefined) [metipranolol] (10 µM) | -0.0461 | 108% (inactive)
Nc1nc(=O)c2nc(CNc3ccc(C(=O)N[C@@H](CCC(=O)O)C(=O)O)cc3)cnc2[nH]1 [folic-acid] (10 µM) | 0.207 | 102% (inactive)
CC[N+](CC)(CC(=O)Nc1c(C)cccc1C)Cc1ccccc1 [denatonium-benzoate] (10 µM) | 0.144 | 116% (inactive)
Nc1ccc([As](=O)(O)O)cc1 [arsanilic-acid] (10 µM) | -0.00345 | 103% (inactive)
Cn1cc(C(=O)C(=O)N[C@H]2CN3CCC2CC3)c2ccccc21 (10 µM) | 0.181 | 97.5% (inactive)
CN1CCN(CCOc2cc(OC3CCOCC3)c3c(Nc4c(Cl)ccc5c4OCO5)ncnc3c2)CC1 [saracatinib] (10 µM) | -0.132 | 110% (inactive)
C=CCN1CC[C@]2(C)c3cc(O)ccc3C[C@H]1[C@H]2C (10 µM) | 0.112 | 102% (inactive)
C[C@H](CCC(=O)O)[C@H]1CC[C@H]2[C@@H]3CC[C@@H]4C[C@H](O)CC[C@]4(C)[C@H]3CC[C@]12C [lithocholic-acid] (10 µM) | 0.0318 | 110% (inactive)
CCNCCS(=O)(=O)NC[C@@]1(c2ccccc2)SC(NC(=O)C(C)(C)C)=NN1C(=O)C(C)(C)C [litronesib] (10 µM) | -0.218 | 100% (inactive)
C[C@]12C=CC(=O)C=C1CC[C@@H]1[C@@H]2CC[C@]2(C)OC(=O)CC[C@@H]12 [Testolactone] (10 µM) | 0.176 | 80.5% (inactive)
CC(=C(CCOC(=O)C(C)C)SSC(CCOC(=O)C(C)C)=C(C)N(C=O)Cc1cnc(C)nc1N)N(C=O)Cc1cnc(C)nc1N (stereo in doubt) [sulbutiamine] (10 µM) | 0.0249 | 100% (inactive)
C[C@H](Oc1cc(-c2cnn(C3CCNCC3)c2)cnc1N)c1c(Cl)ccc(F)c1Cl [crizotinib-(S)] (0.833333 µM) | 0.602 | 99% (inactive)
COc1cc2nc(C3CC3)nc(N3CCN(c4ccccc4OC)CC3)c2cc1OC (0.833333 µM) | 0.157 | 99% (inactive)
CCCCN(CCCC)CC(O)c1cc(Cl)cc2c1-c1ccc(Cl)cc1/C2=C/c1ccc(Cl)cc1 (centres undefined) [lumefantrine] (10 µM) | 0.15 | 91.5% (inactive)
CNc1cc2[nH]c(=O)n(-c3ccc(NC(=O)NS(=O)(=O)c4ccc(Cl)s4)cc3)c(=O)c2cc1F [elinogrel] (10 µM) | 0.235 | 87.5% (inactive)
Oc1c(Br)cc(Br)c2cccnc12 [broxyquinoline] (10 µM) | 0.015 | 104% (inactive)
